# From the supplement of paper PMC4466140
# Assays:
# Test in all cases: SPOT peptide array binding signal intensity (averaged, normalized) (arbitrary units (background-subtracted, floor 0; scale differs between SH3 domains)); higher = stronger binding of the SH3 domain to the peptide
# AgAbp1 = molecular target: AgAbp1
# Summary of the method: (§1)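 Spot intensities were captured after detection with anti-GST antibody, an HRP-linked anti-mouse secondary and luminol, and quantified with Genespotter. The probes were GST-fused SH3 domains from four yeast species, produced in E. coli BL21(DE3), purified on glutathione Sepharose and incubated at 10 μg/ml overnight at 4°C on cellulose-bound synthetic 15-mer peptides with cysteines replaced by serines. Binding signal is the normalized, background-subtracted spot intensity averaged over replicates, and its arbitrary units differ between domains.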
# AgBbc1 = molecular target: AgBbc1
# Summary of the method: as §1
# AgBem1-D1 = molecular target: AgBem1-D1
# Summary of the method: as §1
# AgBzz1-D1 = molecular target: AgBzz1-D1
# Summary of the method: as §1
# AgBzz1-D2 = molecular target: AgBzz1-D2
# Summary of the method: as §1
# AgCyk3 = molecular target: AgCyk3
# Summary of the method: as §1
# AgFus1 = molecular target: AgFus1
# Summary of the method: as §1
# AgHof1 = molecular target: AgHof1
# Summary of the method: as §1
# AgHse1 = molecular target: AgHse1
# Summary of the method: as §1
# AgLsb1 = molecular target: AgLsb1
# Summary of the method: as §1
# AgLsb4 = molecular target: AgLsb4
# Summary of the method: as §1
# AgMyo5 = molecular target: AgMyo5
# Summary of the method: as §1
# AgNbp2 = molecular target: AgNbp2
# Summary of the method: as §1
# AgRvs167 = molecular target: AgRvs167
# Summary of the method: as §1
# AgSho1 = molecular target: AgSho1
# Summary of the method: as §1
# AgSla1-D1-D2 = molecular target: AgSla1-D1-D2
# Summary of the method: as §1
# AgSla1-D3 = molecular target: AgSla1-D3
# Summary of the method: as §1
# CaAbp1-D1 = molecular target: CaAbp1-D1
# Summary of the method: as §1
# CaAbp1-D2 = molecular target: CaAbp1-D2
# Summary of the method: as §1
# CaBbc1 = molecular target: CaBbc1
# Summary of the method: as §1
# CaBem1-D1 = molecular target: CaBem1-D1
# Summary of the method: as §1
# CaBzz1-D1 = molecular target: CaBzz1-D1
# Summary of the method: as §1
# CaBzz1-D2 = molecular target: CaBzz1-D2
# Summary of the method: as §1
# CaCyk3 = molecular target: CaCyk3
# Summary of the method: as §1
# CaFus1 = molecular target: CaFus1
# Summary of the method: as §1
# CaHof1 = molecular target: CaHof1
# Summary of the method: as §1
# CaHse1 = molecular target: CaHse1
# Summary of the method: as §1
# CaLsb1 = molecular target: CaLsb1
# Summary of the method: as §1
# CaLsb4 = molecular target: CaLsb4
# Summary of the method: as §1
# CaMyo5 = molecular target: CaMyo5
# Summary of the method: as §1
# CaNbp2 = molecular target: CaNbp2
# Summary of the method: as §1
# CaRvs167 = molecular target: CaRvs167
# Summary of the method: as §1
# CaRvs167-3 = molecular target: CaRvs167-3
# Summary of the method: as §1
# CaSho1 = molecular target: CaSho1
# Summary of the method: as §1
# CaSla1-D1-D2 = molecular target: CaSla1-D1-D2
# Summary of the method: as §1
# CaSla1-D3 = molecular target: CaSla1-D3
# Summary of the method: as §1
# ScAbp1 = molecular target: ScAbp1
# Summary of the method: as §1
# ScBbc1 = molecular target: ScBbc1
# Summary of the method: as §1
# ScBem1-D1 = molecular target: ScBem1-D1
# Summary of the method: as §1
# ScBzz1-D1 = molecular target: ScBzz1-D1
# Summary of the method: as §1
# ScBzz1-D2 = molecular target: ScBzz1-D2
# Summary of the method: as §1
# ScCyk3 = molecular target: ScCyk3
# Summary of the method: as §1
# ScFus1 = molecular target: ScFus1
# Summary of the method: as §1
# ScHof1 = molecular target: ScHof1
# Summary of the method: as §1
# ScHse1 = molecular target: ScHse1
# Summary of the method: as §1
# ScLsb1 = molecular target: ScLsb1
# Summary of the method: as §1
# ScLsb2 = molecular target: ScLsb2
# Summary of the method: as §1
# ScLsb3 = molecular target: ScLsb3
# Summary of the method: as §1
# ScLsb4 = molecular target: ScLsb4
# Summary of the method: as §1
# ScMyo3 = molecular target: ScMyo3
# Summary of the method: as §1
# ScMyo5 = molecular target: ScMyo5
# Summary of the method: as §1
# ScNbp2 = molecular target: ScNbp2
# Summary of the method: as §1
# ScPex13 = molecular target: ScPex13
# Summary of the method: as §1
# ScRvs167 = molecular target: ScRvs167
# Summary of the method: as §1
# ScSho1 = molecular target: ScSho1
# Summary of the method: as §1
# ScSla1-D1-D2 = molecular target: ScSla1-D1-D2
# Summary of the method: as §1
# ScSla1-D3 = molecular target: ScSla1-D3
# Summary of the method: as §1
# SpAbp1-D1 = molecular target: SpAbp1-D1
# Summary of the method: as §1
# SpBbc1 = molecular target: SpBbc1
# Summary of the method: as §1
# SpBzz1-D1 = molecular target: SpBzz1-D1
# Summary of the method: as §1
# SpBzz1-D2 = molecular target: SpBzz1-D2
# Summary of the method: as §1
# SpCyk3 = molecular target: SpCyk3
# Summary of the method: as §1
# SpHof1 = molecular target: SpHof1
# Summary of the method: as §1
# SpHof1-2 = molecular target: SpHof1-2
# Summary of the method: as §1
# SpHof1-3 = molecular target: SpHof1-3
# Summary of the method: as §1
# SpHse1 = molecular target: SpHse1
# Summary of the method: as §1
# SpLsb1 = molecular target: SpLsb1
# Summary of the method: as §1
# SpLsb4 = molecular target: SpLsb4
# Summary of the method: as §1
# SpMyo1 = molecular target: SpMyo1
# Summary of the method: as §1
# SpNbp2 = molecular target: SpNbp2
# Summary of the method: as §1
# SpPex13 = molecular target: SpPex13
# Summary of the method: as §1
# SpRvs167 = molecular target: SpRvs167
# Summary of the method: as §1
# SpSla1-D1-D2 = molecular target: SpSla1-D1-D2
# Summary of the method: as §1
# SpSla1-D3 = molecular target: SpSla1-D3
# Summary of the method: as §1
binder,measurement,setting,value
RPVPRRPSQPLNTLS,SPOT peptide array binding signal intensity,AgAbp1,306
same,SPOT peptide array binding signal intensity,AgBbc1,801
same,SPOT peptide array binding signal intensity,AgBem1-D1,68.5
same,SPOT peptide array binding signal intensity,AgBzz1-D1,100
same,SPOT peptide array binding signal intensity,AgBzz1-D2,89
same,SPOT peptide array binding signal intensity,AgCyk3,1.25
same,SPOT peptide array binding signal intensity,AgFus1,24
same,SPOT peptide array binding signal intensity,AgHof1,32.8
same,SPOT peptide array binding signal intensity,AgHse1,67.5
same,SPOT peptide array binding signal intensity,AgLsb1,94.8
same,SPOT peptide array binding signal intensity,AgLsb4,2090
same,SPOT peptide array binding signal intensity,AgMyo5,≤ 0
same,SPOT peptide array binding signal intensity,AgNbp2,2250
same,SPOT peptide array binding signal intensity,AgRvs167,182
same,SPOT peptide array binding signal intensity,AgSho1,12.8
same,SPOT peptide array binding signal intensity,AgSla1-D1-D2,17
same,SPOT peptide array binding signal intensity,AgSla1-D3,7.12
same,SPOT peptide array binding signal intensity,CaAbp1-D1,456
same,SPOT peptide array binding signal intensity,CaAbp1-D2,805
same,SPOT peptide array binding signal intensity,CaBbc1,1900
same,SPOT peptide array binding signal intensity,CaBem1-D1,34
same,SPOT peptide array binding signal intensity,CaBzz1-D1,388
same,SPOT peptide array binding signal intensity,CaBzz1-D2,189
same,SPOT peptide array binding signal intensity,CaCyk3,413
same,SPOT peptide array binding signal intensity,CaFus1,141
same,SPOT peptide array binding signal intensity,CaHof1,0.25
same,SPOT peptide array binding signal intensity,CaHse1,56.1
same,SPOT peptide array binding signal intensity,CaLsb1,1.25
same,SPOT peptide array binding signal intensity,CaLsb4,2000
same,SPOT peptide array binding signal intensity,CaMyo5,8
same,SPOT peptide array binding signal intensity,CaNbp2,1770
same,SPOT peptide array binding signal intensity,CaRvs167,1240
same,SPOT peptide array binding signal intensity,CaRvs167-3,6
same,SPOT peptide array binding signal intensity,CaSho1,19.5
same,SPOT peptide array binding signal intensity,CaSla1-D1-D2,796
same,SPOT peptide array binding signal intensity,CaSla1-D3,5
same,SPOT peptide array binding signal intensity,ScAbp1,280
same,SPOT peptide array binding signal intensity,ScBbc1,514
same,SPOT peptide array binding signal intensity,ScBem1-D1,6.5
same,SPOT peptide array binding signal intensity,ScBzz1-D1,43.2
same,SPOT peptide array binding signal intensity,ScBzz1-D2,25.8
same,SPOT peptide array binding signal intensity,ScCyk3,22
same,SPOT peptide array binding signal intensity,ScFus1,≤ 0
same,SPOT peptide array binding signal intensity,ScHof1,0.5
same,SPOT peptide array binding signal intensity,ScHse1,389
same,SPOT peptide array binding signal intensity,ScLsb1,258
same,SPOT peptide array binding signal intensity,ScLsb2,56
same,SPOT peptide array binding signal intensity,ScLsb3,5960
same,SPOT peptide array binding signal intensity,ScLsb4,1750
same,SPOT peptide array binding signal intensity,ScMyo3,2
same,SPOT peptide array binding signal intensity,ScMyo5,1.25
same,SPOT peptide array binding signal intensity,ScNbp2,3100
same,SPOT peptide array binding signal intensity,ScPex13,1420
same,SPOT peptide array binding signal intensity,ScRvs167,2300
same,SPOT peptide array binding signal intensity,ScSho1,163
same,SPOT peptide array binding signal intensity,ScSla1-D1-D2,1000
same,SPOT peptide array binding signal intensity,ScSla1-D3,18
same,SPOT peptide array binding signal intensity,SpAbp1-D1,147
same,SPOT peptide array binding signal intensity,SpBbc1,380
same,SPOT peptide array binding signal intensity,SpBzz1-D1,466
same,SPOT peptide array binding signal intensity,SpBzz1-D2,1.5
same,SPOT peptide array binding signal intensity,SpCyk3,6.75
same,SPOT peptide array binding signal intensity,SpHof1,297
same,SPOT peptide array binding signal intensity,SpHof1-2,441
same,SPOT peptide array binding signal intensity,SpHof1-3,278
same,SPOT peptide array binding signal intensity,SpHse1,297
same,SPOT peptide array binding signal intensity,SpLsb1,350
same,SPOT peptide array binding signal intensity,SpLsb4,5510
same,SPOT peptide array binding signal intensity,SpMyo1,37.8
same,SPOT peptide array binding signal intensity,SpNbp2,81.5
same,SPOT peptide array binding signal intensity,SpPex13,4.25
same,SPOT peptide array binding signal intensity,SpRvs167,3150
same,SPOT peptide array binding signal intensity,SpSla1-D1-D2,13
same,SPOT peptide array binding signal intensity,SpSla1-D3,2
